Results from PubChem BioAssay AID1159580 (chemical genetic matrix, 2015).
The whole screen tested about 5,500 compounds, of which about 2,000 (36%) were called active. Not shown: some 18% with an inconclusive outcome. Cut-off read from the data, not from the text of the source: active = normalized growth mostly below about 0.91 (no sharp cut-off); inconclusive = no clear call, values can overlap the other calls; inactive = mostly above about 0.92. The list shows a part of the results.

Experiment: chemical genetic growth profiling, strain panel (AID 1159580);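 note: tested at 20 µM; growth read once vehicle control cultures reached saturation at 30 °C; 1 = growth at the plate median or of vehicle wells; lower values mean less growth of the strain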
Conditions: growth OD
[1] = S. cerevisiae deletion strains, locus YDL101C, strain DUN1, stronger effect = lower value
[2] = S. cerevisiae deletion strains, locus YHR030C, strain SLT2, stronger effect = lower value

Measured: normalized growth

c1ccc(CSC2=NCCCN2)cc1
inactive: S. cerevisiae deletion strains, locus YAL013W, strain DEP1, stronger effect = lower value 1 | S. cerevisiae deletion strains, locus YBR229C, strain ROT2, stronger effect = lower value 0.993 | [1] 1.01 | S. cerevisiae deletion strains, locus YDR150W, strain NUM1, stronger effect = lower value 0.977 | S. cerevisiae deletion strains, locus YEL061C, strain CIN8, stronger effect = lower value 1.02 | S. cerevisiae deletion strains, locus YGR078C, strain PAC10, stronger effect = lower value 1.01 | S. cerevisiae deletion strains, locus YGR229C, strain SMI1, stronger effect = lower value 1 | [2] 1.03 | S. cerevisiae deletion strains, locus YHR087W, strain rtc3, stronger effect = lower value 1.01 | S. cerevisiae deletion strains, locus YJR043C, strain POL32, stronger effect = lower value 1.01 | S. cerevisiae deletion strains, locus YJR075W, strain HOC1, stronger effect = lower value 0.997 | S. cerevisiae deletion strains, locus YKL190W, strain CNB1, stronger effect = lower value 1 | S. cerevisiae deletion strains, locus YLR039C, strain RIC1, stronger effect = lower value 0.993 | S. cerevisiae deletion strains, locus YLR058C, strain SHM2 (second series), stronger effect = lower value 1.01 | S. cerevisiae deletion strains, locus YLR085C, strain ARP6, stronger effect = lower value 1.04 | S. cerevisiae deletion strains, locus YLR262C, strain YPT6, stronger effect = lower value 1.01 | S. cerevisiae deletion strains, locus YML094W, strain GIM5, stronger effect = lower value 1 | S. cerevisiae deletion strains, locus YMR219W, strain ESC1, stronger effect = lower value 1.01 | S. cerevisiae deletion strains, locus YMR307W, strain GAS1, stronger effect = lower value 1 | S. cerevisiae deletion strains, locus YNL128W, strain TEP1, stronger effect = lower value 1.02 | S. cerevisiae deletion strains, locus YNL153C, strain GIM3, stronger effect = lower value 0.996 | S. cerevisiae deletion strains, locus YNL298W, strain CLA4 (second series), stronger effect = lower value 1.05 | S. cerevisiae deletion strains, locus YNL322C, strain KRE1, stronger effect = lower value 1.01 | S. cerevisiae deletion strains, locus YNR030W, strain Alg12, stronger effect = lower value 1.02 | S. cerevisiae deletion strains, locus YOL006C, strain TOP1, stronger effect = lower value 1.04 | S. cerevisiae deletion strains, locus YPL055C, strain LGE1, stronger effect = lower value 0.984 | S. cerevisiae deletion strains, locus YPL241C, strain CIN2, stronger effect = lower value 1.01 | S. cerevisiae deletion strains, locus YPR135W, strain CTF4, stronger effect = lower value 1.08 | S. cerevisiae strains, strain wild type, stronger effect = lower value 1.01

N=C(N)SCc1nc(-c2ccc(Cl)cc2)no1
inactive: S. cerevisiae deletion strains, locus YAR019C, strain CDC15, stronger effect = lower value 0.979 | S. cerevisiae deletion strains, locus YBL105C, strain PKC1, stronger effect = lower value 0.985 | S. cerevisiae deletion strains, locus YBR135W, strain CKS1, stronger effect = lower value 0.981 | S. cerevisiae deletion strains, locus YBR136W, strain MEC1, stronger effect = lower value 0.984 | S. cerevisiae deletion strains, locus YBR160W, strain CDC28, stronger effect = lower value 0.984 | S. cerevisiae deletion strains, locus YDL017W, strain CDC7, stronger effect = lower value 0.977 | S. cerevisiae deletion strains, locus YDL028C, strain MPS1, stronger effect = lower value 0.977 | [1] 0.99 | S. cerevisiae deletion strains, locus YDL108W, strain KIN28, stronger effect = lower value 0.976 | S. cerevisiae deletion strains, locus YDL132W, strain cdc53, stronger effect = lower value 0.99 | S. cerevisiae deletion strains, locus YDL214C, strain PRR2, stronger effect = lower value 0.975 | S. cerevisiae deletion strains, locus YDR052C, strain DBF4, stronger effect = lower value 0.99 | S. cerevisiae deletion strains, locus YDR054C, strain cdc34, stronger effect = lower value 0.978 | S. cerevisiae deletion strains, locus YDR226W, strain ADK1, stronger effect = lower value 0.978 | S. cerevisiae deletion strains, locus YDR477W, strain SNF1, stronger effect = lower value 0.977 | S. cerevisiae deletion strains, locus YER123W, strain YCK3, stronger effect = lower value 0.989 | S. cerevisiae deletion strains, locus YER133W, strain GLC7, stronger effect = lower value 0.986 | S. cerevisiae deletion strains, locus YFL009W, strain cdc4, stronger effect = lower value 0.983 | S. cerevisiae deletion strains, locus YFL029C, strain CAK1, stronger effect = lower value 0.978 | S. cerevisiae deletion strains, locus YFR003C, strain YPI1, stronger effect = lower value 0.982 | S. cerevisiae deletion strains, locus YFR019W, strain FAB1, stronger effect = lower value 0.973 | S. cerevisiae deletion strains, locus YFR028C, strain CDC14, stronger effect = lower value 0.986 | S. cerevisiae deletion strains, locus YGR040W, strain KSS1, stronger effect = lower value 0.98 | S. cerevisiae deletion strains, locus YGR052W, strain FMP48, stronger effect = lower value 1.03 | S. cerevisiae deletion strains, locus YGR092W, strain DBF2, stronger effect = lower value 0.987 | [2] 0.949 | S. cerevisiae deletion strains, locus YHR079C, strain IRE1, stronger effect = lower value 0.96 | S. cerevisiae deletion strains, locus YHR082C, strain KSP1, stronger effect = lower value 1.06 | S. cerevisiae deletion strains, locus YHR205W, strain SCH9, stronger effect = lower value 0.828 | S. cerevisiae deletion strains, locus YIL147C, strain SLN1, stronger effect = lower value 0.985 | S. cerevisiae deletion strains, locus YJL095W, strain BCK1, stronger effect = lower value 1.01 | S. cerevisiae deletion strains, locus YJL128C, strain PBS2, stronger effect = lower value 0.929 | S. cerevisiae deletion strains, locus YJL157C, strain FAR1, stronger effect = lower value 0.974 | S. cerevisiae deletion strains, locus YJR016C, strain ILV3, stronger effect = lower value 0.987 | S. cerevisiae deletion strains, locus YJR066W, strain TOR1 (second series), stronger effect = lower value 0.981 | S. cerevisiae deletion strains, locus YJR066W, strain TOR1, stronger effect = lower value 1.11 | S. cerevisiae deletion strains, locus YKL048C, strain ELM1, stronger effect = lower value 0.982 | S. cerevisiae deletion strains, locus YKL067W, strain YNK1, stronger effect = lower value 0.984 | S. cerevisiae deletion strains, locus YKL101W, strain HSL1, stronger effect = lower value 0.992 | S. cerevisiae deletion strains, locus YKL193C, strain SDS22, stronger effect = lower value 0.985 | S. cerevisiae deletion strains, locus YKL203C, strain TOR2, stronger effect = lower value 1.05 | S. cerevisiae deletion strains, locus YLR113W, strain HOG1, stronger effect = lower value 0.989 | S. cerevisiae deletion strains, locus YLR133W, strain CKI1, stronger effect = lower value 0.98 | S. cerevisiae deletion strains, locus YLR403W, strain SFP1, stronger effect = lower value 0.911 | S. cerevisiae deletion strains, locus YML070W, strain DAK1, stronger effect = lower value 0.996 | S. cerevisiae deletion strains, locus YMR001C, strain CDC5, stronger effect = lower value 0.981 | S. cerevisiae deletion strains, locus YMR205C, strain PFK2 (second series), stronger effect = lower value 0.981 | S. cerevisiae deletion strains, locus YMR277W, strain FCP1, stronger effect = lower value 0.985 | S. cerevisiae deletion strains, locus YNL006W, strain LST8, stronger effect = lower value 0.981 | S. cerevisiae deletion strains, locus YNL020C, strain ARK1, stronger effect = lower value 0.986 | S. cerevisiae deletion strains, locus YNL161W, strain CBK1, stronger effect = lower value 0.983 | S. cerevisiae deletion strains, locus YNL183C, strain NPR1, stronger effect = lower value 1.1 | S. cerevisiae deletion strains, locus YNL207W, strain RIO2, stronger effect = lower value 0.978 | S. cerevisiae deletion strains, locus YNL222W, strain SSU72, stronger effect = lower value 0.984 | S. cerevisiae deletion strains, locus YNL307C, strain MCK1 (second series), stronger effect = lower value 0.983 | S. cerevisiae deletion strains, locus YOL078W, strain AVO1, stronger effect = lower value 0.981 | S. cerevisiae deletion strains, locus YOL136C, strain PFK27, stronger effect = lower value 0.97 | S. cerevisiae deletion strains, locus YOR061W, strain CKA2, stronger effect = lower value 0.986 | S. cerevisiae deletion strains, locus YOR119C, strain RIO1, stronger effect = lower value 1.05 | S. cerevisiae deletion strains, locus YOR231W, strain MKK1, stronger effect = lower value 1.03 | S. cerevisiae deletion strains, locus YOR329C, strain SCD5, stronger effect = lower value 0.982 | S. cerevisiae deletion strains, locus YPL031C, strain PHO85, stronger effect = lower value 0.964 | S. cerevisiae deletion strains, locus YPL153C, strain RAD53, stronger effect = lower value 0.964 | S. cerevisiae deletion strains, locus YPL204W, strain HRR25, stronger effect = lower value 0.953 | S. cerevisiae deletion strains, locus YPL209C, strain IPL1, stronger effect = lower value 0.986 | S. cerevisiae deletion strains, locus YPL256C, strain CLN2, stronger effect = lower value 0.925 | S. cerevisiae deletion strains, locus YPR025C, strain CCL1, stronger effect = lower value 0.987 | S. cerevisiae deletion strains, locus YPR106W, strain ISR1, stronger effect = lower value 0.978 | S. cerevisiae deletion strains, locus YPR111W, strain DBF20, stronger effect = lower value 0.981 | S. cerevisiae deletion strains, strain NNK1, stronger effect = lower value 0.992 | S. cerevisiae deletion strains, strain TSCII, stronger effect = lower value 0.983
